The values below come from paper PMC7826789 (International Journal of Molecular Sciences, 2021).

Molecules are shown by their SMILES.

In the first assay the test system is DDR1.
On to `Cc1cn(-c2cc(NC(=O)c3ccc4c(c3)CN(c3cncnc3)C[C@@H]4C)cc(C(F)(F)F)c2)cn1` [D2202-1], for which the Kinases covered result is on record as “DDR1”.

As for `CCN1CCN(Cc2ccc(C(=O)Nc3ccc(C)c(Oc4ccc5c(c4)CC(=O)N5)c3)cc2C(F)(F)F)CC1.Cl.Cl` [DDR1-IN-1], the Kinases covered result is reported as “DDR1”. For `O=C(Nc1ccccc1)Nc1cccc(Oc2ccc3nccn3n2)c1` [TPKI-39], the Kinases covered entry was “DDR1”.

Consider `Cc1ccc(-n2nc(C(C)(C)C)cc2NC(=O)Nc2ccc(OCCN3CCOCC3)cc2)cc1` [BIRB0876BS], for which the Kinases covered result is on record as “DDR1”.

In a further assay the test system is DYRK1A.
With `CCCNC(=O)c1ccc(Nc2ncc(C(F)(F)F)c(Nc3ccccc3C(C)=O)n2)c(Br)c1` [BI00801818], the Kinases covered result was “DYRK1A”. With `CCC(NN(C)C)=C1C(=O)Nc2ccc(C(C)=O)cc21` [BI00036838], the Kinases covered result is on record as “DYRK1A”.

Consider `COC[C@@H](C)N[C@H]1CC[C@H](Nc2cc(-c3cccc(NCC4(C#N)CCOCC4)n3)c(Cl)cn2)CC1` [NVP-2], for which the Kinases covered result was “DYRK1A”.
